Counter-ions that a name gives are not always drawn.
These compounds were tested on Saccharomyces cerevisiae BY4741 SeMeCo community (assay: z-score of subpopulation abundance vs DMSO median, subpopulation auxotrophic for M; higher = larger share of this subpopulation than in DMSO controls). Conditions: 10 µM; 24 h; SM minimal medium; subpopulation (auxotrophy): M.
Description: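 Fluorescent four-plasmid SeMeCo (self-establishing metabolically cooperating S. cerevisiae BY4741 community; plasmids pH-mRuby2, pL-mWasabi, pU-eCFP, pM-TagRFP657) was grown 24 h in minimal SM medium with each Selleck FDA-approved drug at 10 µM in 384-well plates. Cells were fixed and imaged by high-content confocal microscopy. For each auxotrophic subpopulation (and the prototroph), a z-score gives the deviation from the DMSO vehicle-control population median.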

First: Clc1ccccc1C(c1ccccc1)(c1ccccc1)n1ccnc1 [Clotrimazole]
Second: CN(Cc1ccc(C(C)(C)C)cc1)Cc1cccc2ccccc12 [Butenafine HCl]
The “z-score of subpopulation abundance” value of the first is higher: 4.9 for the first, 0.23 for the second.

Compared with `CC(N)C12CC3CC(CC(C3)C1)C2` (stereo not given) [Rimantadine], `CC1=CC[C@@](O)(C(C)C)CC1` [Terpinen-4-ol] is lower in “z-score of subpopulation abundance” value: 0.39 for the first, -1.02 for the second.

Going from `Cc1nc2n(c(=O)c1CCN1CCC(c3noc4cc(F)ccc34)CC1)CCCC2O` (stereo not given) [Paliperidone] to `CCc1c2c(nc3ccc(OC(=O)N4CCC(N5CCCCC5)CC4)cc13)-c1cc3c(c(=O)n1C2)COC(=O)[C@]3(O)CC` [Irinotecan HCl Trihydrate], the “z-score of subpopulation abundance” value rises from 0.41 to 1.27.

Going from `CCC(=O)NS(=O)(=O)c1ccc(-c2c(-c3ccccc3)noc2C)cc1` [Parecoxib] to `CC(C(=O)O)c1cccc(C(=O)c2ccccc2)c1` (stereo not given) [Ketoprofen], the “z-score of subpopulation abundance” value falls from 0.6 to -0.04.

Going from `OC(c1cc(C(F)(F)F)nc2c(C(F)(F)F)cccc12)C1CCCCN1` (stereo not given) [Mefloquine HCl] to `CCOc1ccc2nc3cc(N)ccc3c(N)c2c1` [Ethacridine lactate monohydrate], the “z-score of subpopulation abundance” value rises from -0.32 to 5.99.

Compared with `CCC(=O)O[C@@H]1CC(=O)O[C@H](C)C/C=C/C=C/[C@H](O)[C@H](C)C[C@H](CC=O)[C@H](O[C@@H]2O[C@H](C)[C@@H](O[C@H]3C[C@@](C)(O)[C@@H](OC(=O)CC)[C@H](C)O3)[C@H](N(C)C)[C@H]2O)[C@H]1OC` [Midecamycin], `CC[C@@H]1/C=C(\C)C[C@H](C)C[C@H](OC)[C@H]2O[C@@](O)(C(=O)C(=O)N3CCCC[C@H]3C(=O)O[C@H](/C(C)=C/[C@@H]3CC[C@@H](O)[C@H](OC)C3)[C@H](C)[C@@H](O)CC1=O)[C@H](C)C[C@@H]2OC` [Ascomycin (FK520)] is higher in “z-score of subpopulation abundance” value: 1.11 for the first, 1.34 for the second.

Compared with `Nc1nc(O)c2ncn(CCC(CO)CO)c2n1` [Penciclovir], `Nc1nc2c(ncn2COCCO)c(=O)[nH]1` [Aciclovir] is higher in “z-score of subpopulation abundance” value: -0.61 for the first, -0.02 for the second.

Compared with `NC[C@H]1O[C@H](O[C@H]2[C@H](O[C@@H]3O[C@H](CO)[C@@H](O)[C@H]3O)[C@@H](O)[C@H](N)C[C@@H]2N)[C@H](N)[C@@H](O)[C@@H]1O` [Ribostamycin Sulfate], `CO/N=C1\C[C@]2(C[C@@H]3C[C@@H](C/C=C(\C)C[C@@H](C)/C=C/C=C4\CO[C@@H]5[C@H](O)C(C)=C[C@@H](C(=O)O3)[C@]45O)O2)O[C@H](/C(C)=C/C(C)C)[C@H]1C` [Moxidectin] is lower in “z-score of subpopulation abundance” value: -0.49 for the first, -0.74 for the second.

First: CCN(Cc1ccncc1)C(=O)C(CO)c1ccccc1 (stereo not given) [Tropicamide]
Second: CCCCOc1ccc(CC(=O)NO)cc1 [Bufexamac]
The “z-score of subpopulation abundance” value of the first is higher: -0.16 for the first, -0.94 for the second.

Compared with `CCC(C)(Oc1ccc(C2(c3ccc(OC(C)(CC)C(=O)O)cc3)CCCCC2)cc1)C(=O)O` (stereo not given) [Clinofibrate], `O=C(c1ccc(OCCN2CCCCC2)cc1)c1c(-c2ccc(O)cc2)sc2cc(O)ccc12` [Raloxifene HCl] is higher in “z-score of subpopulation abundance” value: 0.41 for the first, 0.58 for the second.

First: Cn1nnnc1SCC1=C(C(=O)O)N2C(=O)[C@@H](NC(=O)[C@H](OC=O)c3ccccc3)[C@H]2SC1 [Cefamandole nafate]
Second: Cc1nnc(SCC2=C(C(=O)O)N3C(=O)[C@@H](NC(=O)Cn4cc(Cl)c(=O)c(Cl)c4)[C@H]3SC2)s1 [Cefazedone]
The “z-score of subpopulation abundance” value of the first is lower: 0.49 for the first, 0.65 for the second.

Going from `COc1ccc2cc(C(=O)O)ccc2c1` [6-Methoxy-2-naphthoic acid] to `COC(=O)Nc1nc2cc(C(=O)c3ccc(F)cc3)ccc2[nH]1` [Flubendazole], the “z-score of subpopulation abundance” value rises from -2.65 to -0.07.

Compared with `CC(=O)O[C@H]1C[C@@H]2CC[C@@H]3[C@H](CC[C@@]4(C)[C@H]3C[C@H]([N+]3(C)CCCCC3)[C@@H]4OC(C)=O)[C@@]2(C)C[C@@H]1N1CCCCC1` [Vecuronium Bromide], `C=CC[N+]1([C@H]2C[C@H]3[C@@H]4CC[C@H]5C[C@H](O)[C@@H](N6CCOCC6)C[C@]5(C)[C@H]4CC[C@]3(C)[C@H]2OC(C)=O)CCCC1` [Rocuronium Bromide] is lower in “z-score of subpopulation abundance” value: -0.47 for the first, -1.19 for the second.

First: Nc1cc(C(Cl)=C(Cl)Cl)c(S(N)(=O)=O)cc1S(N)(=O)=O [Clorsulon]
Second: Nc1ccc(C(=O)O)c(O)c1 [4-Aminosalicylic acid]
The “z-score of subpopulation abundance” value of the first is lower: -0.33 for the first, 1.33 for the second.

Compared with `O=C(O)c1cn(C2CC2)c2cc(N3CCNCC3)c(F)cc2c1=O` [Ciprofloxacin hydrochloride hydrate], `CC1=C(C(=O)O)N2C(=O)[C@@H](NC(=O)[C@H](N)C3=CCC=CC3)[C@H]2SC1` [Cephradine monohydrate] is lower in “z-score of subpopulation abundance” value: 0.57 for the first, -0.02 for the second.

Going from `O=C(O)CCCCCCCC(=O)O` [Azelaic acid] to `Nc1nc2[nH]cc(CCc3ccc(C(=O)N[C@@H](CCC(=O)O)C(=O)O)cc3)c2c(=O)[nH]1` [Pemetrexed], the “z-score of subpopulation abundance” value falls from 0.44 to -9.06.

Going from `CN(C)CCC=C1c2ccccc2CCc2ccccc21` [Amitriptyline HCl] to `CN(C)CCCN1c2ccccc2CCc2ccc(Cl)cc21` [Clomipramine HCl], the “z-score of subpopulation abundance” value rises from 0.09 to 0.54.

Going from `Clc1ccc(COC(Cn2ccnc2)c2ccc(Cl)cc2Cl)c(Cl)c1` (stereo not given) [Miconazole] to `COc1ccccc1OCC(O)CN1CCN(CC(=O)Nc2c(C)cccc2C)CC1` (stereo not given) [Ranolazine 2HCl], the “z-score of subpopulation abundance” value rises from -7.11 to -0.08.

First: CC(C)(C)CC(C)(C)c1ccc(OCCOCC[N+](C)(C)Cc2ccccc2)cc1 [Benzethonium Chloride]
Second: CCCCc1oc2ccc(NS(C)(=O)=O)cc2c1C(=O)c1ccc(OCCCN(CCCC)CCCC)cc1 [Dronedarone HCl]
The “z-score of subpopulation abundance” value of the first is lower: -2.12 for the first, -0.05 for the second.

First: O=C1OCCN1/N=C/c1ccc([N+](=O)[O-])o1 [Furazolidone]
Second: O=c1[nH]cc(F)c(=O)[nH]1 [Fluorouracil (5-Fluoracil, 5-FU)]
The “z-score of subpopulation abundance” value of the first is higher: 1.9 for the first, -2.62 for the second.

— the supplement of paper PMC8975748
